# In PubChem BioAssay AID1159580 (chemical genetic matrix, 2015):
# About 2,000 (36%) of roughly 5,500 compounds were called active. Inconclusive results (about 18%) are left out. This is one part of the list. Values without a mark were called inactive. Cut-off read from the data, not from the text of the source: active = normalized growth mostly below about 0.91 (no sharp cut-off); inconclusive = no clear call, values can overlap the other calls; inactive = mostly above about 0.92.
# Experiment: chemical genetic growth profiling, strain panel (AID 1159580);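 note: tested at 20 µM; growth read once vehicle control cultures reached saturation at 30 °C; 1 = growth at the plate median or of vehicle wells; lower values mean less growth of the strain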
# Conditions: S. cerevisiae deletion strains, growth OD
# [1] = locus YAL013W, strain DEP1, active compounds read low
# [2] = locus YBR229C, strain ROT2, active compounds read low
# [3] = locus YCL061C, strain MRC1, active compounds read low
# [4] = locus YDL101C, strain DUN1, active compounds read low
# [5] = locus YDR150W, strain NUM1, active compounds read low
# [6] = locus YEL061C, strain CIN8, active compounds read low
# [7] = locus YGR078C, strain PAC10, active compounds read low
# [8] = locus YHR030C, strain SLT2, active compounds read low
# [9] = locus YHR087W, strain rtc3, active compounds read low
# [10] = locus YJR043C, strain POL32, active compounds read low
# [11] = locus YJR075W, strain HOC1, active compounds read low
# [12] = locus YLR039C, strain RIC1, active compounds read low
# [13] = locus YLR058C, strain SHM2 (second series), active compounds read low
# [14] = locus YLR085C, strain ARP6, active compounds read low
# [15] = locus YLR262C, strain YPT6, active compounds read low
# [16] = locus YML094W, strain GIM5, active compounds read low
# [17] = locus YMR219W, strain ESC1, active compounds read low
# [18] = locus YMR263W, strain SAP30, active compounds read low
# [19] = locus YMR307W, strain GAS1, active compounds read low
# [20] = locus YNL153C, strain GIM3, active compounds read low
# [21] = locus YNL298W, strain CLA4 (second series), active compounds read low
# [22] = locus YNL322C, strain KRE1, active compounds read low
# [23] = locus YNR030W, strain Alg12, active compounds read low
# [24] = locus YPL055C, strain LGE1, active compounds read low
# [25] = locus YPR135W, strain CTF4, active compounds read low
smiles,measurement,setting,value
O=C(CSc1nnc(NC(=O)c2cccc([N+](=O)[O-])c2)s1)Nc1ccc2c(c1)OCO2,normalized growth,[1],0.991
same,normalized growth,[2],0.995
same,normalized growth,[3],1.01
same,normalized growth,[4],0.986
same,normalized growth,[5],0.982
same,normalized growth,[6],0.982
same,normalized growth,[7],0.991
same,normalized growth,[8],0.985
same,normalized growth,[9],0.997
same,normalized growth,"locus YJL187C, strain SWE1, active compounds read low",0.995
same,normalized growth,[10],0.977
same,normalized growth,[11],1.02
same,normalized growth,[12],0.976
same,normalized growth,[13],0.985
same,normalized growth,[14],0.996
same,normalized growth,[15],0.985
same,normalized growth,[16],0.948
same,normalized growth,[17],1
same,normalized growth,[18],1.01
same,normalized growth,[19],1.05
same,normalized growth,[20],1.01
same,normalized growth,[21],1
same,normalized growth,[22],0.989
same,normalized growth,[23],1.01
same,normalized growth,[24],0.998
same,normalized growth,[25],0.939
O=C(Nc1nccs1)c1ccc([N+](=O)[O-])cc1,normalized growth,[1],0.979
same,normalized growth,[2],0.97
same,normalized growth,[3],0.992
same,normalized growth,[4],0.972
same,normalized growth,"locus YDL134C, strain PPH21, active compounds read low",1.01
same,normalized growth,[5],0.984
same,normalized growth,[6],0.968
same,normalized growth,[7],0.973
same,normalized growth,[8],0.977
same,normalized growth,[9],0.973
same,normalized growth,[10],1.02
same,normalized growth,[11],0.924
same,normalized growth,"locus YKL190W, strain CNB1, active compounds read low",1
same,normalized growth,[12],0.851
same,normalized growth,[13],0.981
same,normalized growth,[14],0.729 (active)
same,normalized growth,[15],0.917
same,normalized growth,[16],0.94
same,normalized growth,[17],0.978
same,normalized growth,[18],0.986
same,normalized growth,[19],0.905
same,normalized growth,[20],0.976
same,normalized growth,[21],0.976
same,normalized growth,[22],0.983
same,normalized growth,[23],0.97
same,normalized growth,"locus YOL006C, strain TOP1, active compounds read low",0.514 (active)
same,normalized growth,[24],0.97
same,normalized growth,"locus YPL241C, strain CIN2, active compounds read low",0.954
same,normalized growth,[25],0.933
